# About 7,900 targets were measured; listed, in parts, are those with a hit and a random draw of the rest. About 0.6% of all pairs of compound and target were hits.
# Compound: CS(=O)(=O)c1ccc(-c2cnc(N)c(C(=O)Nc3ccccc3)n2)cc1
# Assay: log2 fold change, soluble protein after heating vs DMSO (PISA); higher = thermal stabilisation; K562 cells, 10 uM, 30 min; active = over 0.2 and 3.5 SD of the protein, either way, in both replicates (recomputed)
# Method in brief: (§1)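 K562 cells at 2×10^6 cells/mL were given 10 μM compound for 30 min. Aliquots then went through 3 min of heating across 48°C-58°C, were pooled, and were extracted in PBS with 0.5% NP-40 at 4°C, and the supernatant after 21,000xg for 90 min was quantified by TMTpro 16plex LC-MS/MS with channel sums equalised. Thermal stability relative to control samples, from duplicates, is given as log2 fold change.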
# UniProt P45973, sequence (P45973 whole entry, looked up): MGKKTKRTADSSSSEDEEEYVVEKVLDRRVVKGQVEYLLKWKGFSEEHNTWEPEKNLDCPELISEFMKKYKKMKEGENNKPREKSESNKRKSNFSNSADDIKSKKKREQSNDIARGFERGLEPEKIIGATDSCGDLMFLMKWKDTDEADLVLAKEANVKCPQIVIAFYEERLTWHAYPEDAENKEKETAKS
# UniProt Q16740, sequence (Q16740 whole entry, looked up): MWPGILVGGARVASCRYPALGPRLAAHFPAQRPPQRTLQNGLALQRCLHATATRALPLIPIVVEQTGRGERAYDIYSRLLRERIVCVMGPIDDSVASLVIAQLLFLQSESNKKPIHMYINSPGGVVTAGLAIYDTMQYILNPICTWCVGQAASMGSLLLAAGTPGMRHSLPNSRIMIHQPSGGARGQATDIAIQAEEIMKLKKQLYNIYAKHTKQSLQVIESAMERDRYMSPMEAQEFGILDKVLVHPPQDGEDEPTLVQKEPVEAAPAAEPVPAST
# UniProt P61024, sequence (P61024 whole entry, looked up): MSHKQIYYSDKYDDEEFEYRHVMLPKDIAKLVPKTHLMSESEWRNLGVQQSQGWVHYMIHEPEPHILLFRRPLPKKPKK
# UniProt Q12873, sequence (Q12873 whole entry, looked up): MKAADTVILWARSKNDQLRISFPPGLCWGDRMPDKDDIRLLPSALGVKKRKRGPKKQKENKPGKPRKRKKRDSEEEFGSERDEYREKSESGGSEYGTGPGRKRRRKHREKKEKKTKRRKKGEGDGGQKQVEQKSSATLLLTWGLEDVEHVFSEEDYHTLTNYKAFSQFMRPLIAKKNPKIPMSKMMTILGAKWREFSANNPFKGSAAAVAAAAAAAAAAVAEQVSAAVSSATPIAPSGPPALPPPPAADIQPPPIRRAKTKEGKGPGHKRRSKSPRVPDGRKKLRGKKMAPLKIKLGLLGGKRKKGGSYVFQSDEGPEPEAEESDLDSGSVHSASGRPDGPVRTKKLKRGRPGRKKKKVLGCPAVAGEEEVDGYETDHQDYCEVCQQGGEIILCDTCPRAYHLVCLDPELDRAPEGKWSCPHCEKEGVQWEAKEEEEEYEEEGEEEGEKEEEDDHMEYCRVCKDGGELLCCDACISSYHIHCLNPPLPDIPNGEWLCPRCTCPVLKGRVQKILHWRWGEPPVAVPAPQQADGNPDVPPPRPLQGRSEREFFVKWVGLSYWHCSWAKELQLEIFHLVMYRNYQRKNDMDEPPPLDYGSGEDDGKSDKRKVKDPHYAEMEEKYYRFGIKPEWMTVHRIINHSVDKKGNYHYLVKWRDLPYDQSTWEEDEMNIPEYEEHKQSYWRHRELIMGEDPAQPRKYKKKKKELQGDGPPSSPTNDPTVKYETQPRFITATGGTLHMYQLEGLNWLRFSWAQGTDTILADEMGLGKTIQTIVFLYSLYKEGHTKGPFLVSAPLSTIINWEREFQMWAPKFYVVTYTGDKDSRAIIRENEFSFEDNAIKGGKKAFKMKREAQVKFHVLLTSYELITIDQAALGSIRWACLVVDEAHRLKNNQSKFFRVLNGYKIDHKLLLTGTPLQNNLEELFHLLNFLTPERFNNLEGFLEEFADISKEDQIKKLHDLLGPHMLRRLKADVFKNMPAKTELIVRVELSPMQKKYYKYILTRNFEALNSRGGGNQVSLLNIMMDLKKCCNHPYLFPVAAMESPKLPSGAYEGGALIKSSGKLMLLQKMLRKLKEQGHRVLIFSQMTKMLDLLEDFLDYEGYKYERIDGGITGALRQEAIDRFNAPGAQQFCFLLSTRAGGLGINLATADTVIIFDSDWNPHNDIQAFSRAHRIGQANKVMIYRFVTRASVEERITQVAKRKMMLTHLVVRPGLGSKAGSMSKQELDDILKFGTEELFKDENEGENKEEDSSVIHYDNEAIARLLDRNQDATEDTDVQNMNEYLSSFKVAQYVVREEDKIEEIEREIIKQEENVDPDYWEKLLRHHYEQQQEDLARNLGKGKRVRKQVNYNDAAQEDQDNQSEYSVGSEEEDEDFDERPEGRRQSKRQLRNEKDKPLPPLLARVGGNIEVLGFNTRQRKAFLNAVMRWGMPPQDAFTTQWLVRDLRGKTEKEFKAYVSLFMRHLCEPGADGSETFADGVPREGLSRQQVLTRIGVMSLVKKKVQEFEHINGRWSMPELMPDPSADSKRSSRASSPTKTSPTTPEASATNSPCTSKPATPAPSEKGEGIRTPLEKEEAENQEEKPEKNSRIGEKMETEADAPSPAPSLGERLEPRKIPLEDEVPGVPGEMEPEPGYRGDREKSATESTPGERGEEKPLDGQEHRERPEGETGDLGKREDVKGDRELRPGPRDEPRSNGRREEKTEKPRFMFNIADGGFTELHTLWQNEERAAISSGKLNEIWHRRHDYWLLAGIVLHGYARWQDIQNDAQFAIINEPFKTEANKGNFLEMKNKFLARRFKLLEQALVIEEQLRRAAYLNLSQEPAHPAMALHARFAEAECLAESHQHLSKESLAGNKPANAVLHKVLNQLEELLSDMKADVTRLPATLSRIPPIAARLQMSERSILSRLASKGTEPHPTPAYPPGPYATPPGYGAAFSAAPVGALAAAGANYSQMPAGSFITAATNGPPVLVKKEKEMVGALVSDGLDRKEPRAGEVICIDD
# UniProt P16152, sequence (P16152 whole entry, looked up): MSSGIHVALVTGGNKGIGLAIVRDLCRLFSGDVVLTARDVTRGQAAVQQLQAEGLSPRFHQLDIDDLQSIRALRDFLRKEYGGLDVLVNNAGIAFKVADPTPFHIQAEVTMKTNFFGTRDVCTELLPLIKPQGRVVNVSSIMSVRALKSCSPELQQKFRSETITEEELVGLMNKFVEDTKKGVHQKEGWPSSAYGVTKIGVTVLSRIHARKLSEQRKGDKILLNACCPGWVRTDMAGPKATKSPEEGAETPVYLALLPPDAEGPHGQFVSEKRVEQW
# UniProt O95319, sequence (O95319 whole entry, looked up): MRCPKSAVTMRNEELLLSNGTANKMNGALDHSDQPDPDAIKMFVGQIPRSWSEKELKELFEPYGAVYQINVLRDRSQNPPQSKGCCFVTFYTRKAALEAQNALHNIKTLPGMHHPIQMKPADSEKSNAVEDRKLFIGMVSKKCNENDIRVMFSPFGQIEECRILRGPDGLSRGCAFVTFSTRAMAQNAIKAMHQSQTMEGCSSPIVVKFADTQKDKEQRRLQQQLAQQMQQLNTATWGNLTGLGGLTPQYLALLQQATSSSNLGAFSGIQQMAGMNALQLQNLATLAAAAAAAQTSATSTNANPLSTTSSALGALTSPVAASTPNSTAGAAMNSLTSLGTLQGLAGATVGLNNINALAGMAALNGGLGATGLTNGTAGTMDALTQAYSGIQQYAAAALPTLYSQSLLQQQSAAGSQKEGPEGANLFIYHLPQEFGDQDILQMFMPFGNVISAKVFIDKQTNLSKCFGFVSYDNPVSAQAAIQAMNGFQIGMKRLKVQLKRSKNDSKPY
# UniProt P46109, sequence (P46109 whole entry, looked up): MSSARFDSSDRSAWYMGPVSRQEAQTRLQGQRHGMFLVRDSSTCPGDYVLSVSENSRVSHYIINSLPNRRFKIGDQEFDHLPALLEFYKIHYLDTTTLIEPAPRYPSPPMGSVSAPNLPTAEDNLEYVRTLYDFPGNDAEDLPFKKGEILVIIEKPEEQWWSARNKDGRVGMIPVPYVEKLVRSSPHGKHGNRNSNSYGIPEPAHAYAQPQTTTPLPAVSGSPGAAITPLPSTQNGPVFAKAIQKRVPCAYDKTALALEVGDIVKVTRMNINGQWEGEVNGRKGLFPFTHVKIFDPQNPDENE
# UniProt P67870, sequence (P67870 whole entry, looked up): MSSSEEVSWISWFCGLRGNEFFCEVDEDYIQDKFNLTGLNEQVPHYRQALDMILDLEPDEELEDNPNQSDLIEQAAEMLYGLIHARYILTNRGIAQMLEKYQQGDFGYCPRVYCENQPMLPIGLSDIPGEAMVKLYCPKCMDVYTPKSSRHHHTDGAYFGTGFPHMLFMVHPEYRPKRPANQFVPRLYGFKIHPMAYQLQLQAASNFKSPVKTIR
# UniProt O75208, sequence (O75208 whole entry, looked up): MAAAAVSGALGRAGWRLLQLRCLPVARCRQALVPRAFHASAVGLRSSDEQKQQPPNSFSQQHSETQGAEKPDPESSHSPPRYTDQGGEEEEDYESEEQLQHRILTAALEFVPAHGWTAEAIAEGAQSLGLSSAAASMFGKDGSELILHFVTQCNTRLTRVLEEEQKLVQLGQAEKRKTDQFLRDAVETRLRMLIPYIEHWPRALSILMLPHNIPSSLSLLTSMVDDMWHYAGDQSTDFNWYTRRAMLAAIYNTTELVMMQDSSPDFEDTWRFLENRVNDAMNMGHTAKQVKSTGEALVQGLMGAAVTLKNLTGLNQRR
# UniProt O95628, sequence (O95628 whole entry, looked up): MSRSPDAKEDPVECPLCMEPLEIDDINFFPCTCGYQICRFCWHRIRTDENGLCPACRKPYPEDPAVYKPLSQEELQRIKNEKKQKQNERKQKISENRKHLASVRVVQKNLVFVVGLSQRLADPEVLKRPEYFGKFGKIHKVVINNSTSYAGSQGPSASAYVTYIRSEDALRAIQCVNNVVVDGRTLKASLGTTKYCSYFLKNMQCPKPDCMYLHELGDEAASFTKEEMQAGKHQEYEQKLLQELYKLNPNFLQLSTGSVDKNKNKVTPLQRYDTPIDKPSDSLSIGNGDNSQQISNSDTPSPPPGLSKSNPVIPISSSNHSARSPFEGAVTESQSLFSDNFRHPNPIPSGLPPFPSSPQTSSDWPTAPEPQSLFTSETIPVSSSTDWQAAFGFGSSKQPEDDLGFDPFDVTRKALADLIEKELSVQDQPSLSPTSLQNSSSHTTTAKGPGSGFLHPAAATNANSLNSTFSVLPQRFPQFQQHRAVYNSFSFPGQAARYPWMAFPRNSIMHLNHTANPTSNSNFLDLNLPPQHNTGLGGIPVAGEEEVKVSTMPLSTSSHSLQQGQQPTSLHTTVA
# UniProt Q9P0B6, sequence (Q9P0B6 whole entry, looked up): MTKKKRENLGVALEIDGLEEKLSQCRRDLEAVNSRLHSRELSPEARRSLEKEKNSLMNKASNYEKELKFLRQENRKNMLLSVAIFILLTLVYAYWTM
row,Target,log2 fold change
1,C9orf64 (UniProt Q5T6V5),0.049 (inactive)
2,CELF2 isoform 3 (UniProt O95319),-0.107 (inactive)
3,CAMSAP1 isoform 3 (UniProt Q5T5Y3),0.05 (inactive)
4,CNOT4 isoform 6 (UniProt O95628),0.007 (inactive)
5,CSTF2 (UniProt P33240),0.016 (inactive)
6,CBX5 (UniProt P45973),0.012 (inactive)
7,CHD3 isoform 3 (UniProt Q12873),-0.036 (inactive)
8,CCDC9 (UniProt Q9Y3X0),-0.046 (inactive)
9,CHERP (UniProt Q8IWX8),-0.087 (inactive)
10,COQ9 (UniProt O75208),0.02 (inactive)
11,CPQ (UniProt Q9Y646),-0.013 (inactive)
12,CD81 (UniProt P60033),-0.03 (inactive)
13,CDK6 (UniProt Q00534),0.062 (inactive)
14,CHMP4C (UniProt Q96CF2),-0.044 (inactive)
15,CHAC2 (UniProt Q8WUX2),0.026 (inactive)
16,CSNK2B (UniProt P67870),0.05 (inactive)
17,CBR1 (UniProt P16152),0.006 (inactive)
18,CRKL (UniProt P46109),0.037 (inactive)

row,Target,log2 fold change
1,CHD4 isoform 2 (UniProt Q14839),-0.02 (inactive)
2,COA6 isoform 2 (UniProt Q5JTJ3),0.026 (inactive)
3,CNDP2 (UniProt Q96KP4),0.03 (inactive)
4,CETN2 (UniProt P41208),0.011 (inactive)
5,CAMKK2 (UniProt Q96RR4),0 (inactive)
6,CKS1B (UniProt P61024),-0.013 (inactive)
7,CHEK1 (UniProt O14757),0.011 (inactive)
8,CLPP (UniProt Q16740),0.05 (inactive)
9,CDK9 isoform 2 (UniProt P50750),-0.017 (inactive)
10,CHAMP1 (UniProt Q96JM3),0.02 (inactive)
11,CCDC167 (UniProt Q9P0B6),-0.08 (inactive)
12,CALCOCO2 isoform 4 (UniProt Q13137),0.026 (inactive)
13,CPSF3 (UniProt Q9UKF6),-0.004 (inactive)
14,CLASP2 isoform 3 (UniProt O75122),-0.035 (inactive)
15,CLSPN (UniProt Q9HAW4),-0.028 (inactive)
16,COMMD2 (UniProt Q86X83),-0.048 (inactive)
17,CLCN3 (UniProt P51790),-0.05 (inactive)
18,CCNK isoform 4 (UniProt O75909),-0.014 (inactive)

# Compound: C[C@@H](Oc1cc(-c2cnn(C3CCNCC3)c2)cnc1N)c1c(Cl)ccc(F)c1Cl [crizotinib]
# Assay: as above
# Method in brief: as §1
row,Target,log2 fold change
1,C9orf64 (UniProt Q5T6V5),-0.329 (inactive)
2,CELF2 isoform 3 (UniProt O95319),0.098 (inactive)
3,CAMSAP1 isoform 3 (UniProt Q5T5Y3),-0.11 (inactive)
4,CNOT4 isoform 6 (UniProt O95628),0.031 (inactive)
5,CSTF2 (UniProt P33240),0.075 (inactive)
6,CBX5 (UniProt P45973),0.128 (inactive)
7,CHD3 isoform 3 (UniProt Q12873),-0.128 (inactive)
8,CCDC9 (UniProt Q9Y3X0),0.016 (inactive)
9,CHERP (UniProt Q8IWX8),-0.108 (inactive)
10,COQ9 (UniProt O75208),-0.067 (inactive)
11,CPQ (UniProt Q9Y646),-0.023 (inactive)
12,CD81 (UniProt P60033),0.162 (inactive)
13,CDK6 (UniProt Q00534),-0.033 (inactive)
14,CHMP4C (UniProt Q96CF2),-0.007 (inactive)
15,CHAC2 (UniProt Q8WUX2),0.048 (inactive)
16,CSNK2B (UniProt P67870),-0.037 (inactive)
17,CBR1 (UniProt P16152),0.048 (inactive)
18,CRKL (UniProt P46109),-1.34 (active)

row,Target,log2 fold change
1,CHD4 isoform 2 (UniProt Q14839),-0.08 (inactive)
2,COA6 isoform 2 (UniProt Q5JTJ3),-0.001 (inactive)
3,CNDP2 (UniProt Q96KP4),-0.061 (inactive)
4,CETN2 (UniProt P41208),0.103 (inactive)
5,CAMKK2 (UniProt Q96RR4),0.106 (inactive)
6,CKS1B (UniProt P61024),0.063 (inactive)
7,CHEK1 (UniProt O14757),-0.116 (inactive)
8,CLPP (UniProt Q16740),0.348 (active)
9,CDK9 isoform 2 (UniProt P50750),-0.103 (inactive)
10,CHAMP1 (UniProt Q96JM3),-0.154 (inactive)
11,CCDC167 (UniProt Q9P0B6),0.025 (inactive)
12,CALCOCO2 isoform 4 (UniProt Q13137),-0.355 (active)
13,CPSF3 (UniProt Q9UKF6),0.01 (inactive)
14,CLASP2 isoform 3 (UniProt O75122),-0.201 (inactive)
15,CLSPN (UniProt Q9HAW4),0.039 (inactive)
16,COMMD2 (UniProt Q86X83),-0.13 (inactive)
17,CLCN3 (UniProt P51790),-0.191 (inactive)
18,CCNK isoform 4 (UniProt O75909),-0.023 (inactive)

# Source: the supplement of paper PMC10849652
